Source: PubChem BioAssay AID651602 (The Scripps Research Institute Molecular Screening Center, 2012)
In all, about 360,000 compounds went through this assay and about 950 (0.26%) were called active. No stated cut-off is given here; in the data, active means inhibition above about 11%; inactive means the rest. For the sample, actives were picked, then their nearest neighbours and some compounds at random.

Assay: growth loss of phage-infected E. coli, primary screen, RecBCD inhibitor project, absorbance, with phage, HTS (AID 651602)
Details: at 11.9 µM, active compounds read high

| SMILES | inhibition |
| --- | --- |
| Cc1cccc(-c2cnc(C(O)c3ccc4ccccc4c3)[nH]2)c1 (stereo not given) | 2.34% (inactive) |
| O=C(Nc1ccc(Cl)c(Cl)c1)N1CC=C(c2ccccc2)CC1 | 3.32% (inactive) |
| C=CCn1c(SCC(=O)Nc2ccc(NC(C)=O)cc2)nc2sc(C)c(C)c2c1=O | 5% (inactive) |
| COC(=O)[C@]12C[C@H](CC(=O)NCc3ccc(C)o3)C(=O)N(CCC3=CCCCC3)C1=C[C@H](C(C)(C)C)O[C@@H]2C | 1.32% (inactive) |
| CCOC(=O)CNC(=O)N(C)[C@H]1C[C@H]2c3[nH]c4c(-c5ccc6c(c5)OCO6)cccc4c3CCN2C(=O)[C@H]1[C@H](C)O | 1.25% (inactive) |
| COc1ccc(-c2ccccc2C2Cc3nnccc3CN2C(=O)Nc2ccccc2)cc1 (stereo not given) | 3.48% (inactive) |
| COC(=O)N1Cc2ccnnc2CC1c1ccccc1Br (stereo not given) | 3.01% (inactive) |
| COC(=O)[C@]12C[C@H](CC(=O)NCc3cccc(C(F)(F)F)c3)C(=O)N(Cc3ccc4c(c3)OCO4)C1=C[C@H](COCc1ccccc1)O[C@@H]2C | 2.25% (inactive) |
| O=C1Nc2ccccc2C1=NN=Cc1ccco1 | -0.54% (inactive) |
| O=S1(=O)c2c(cccc2N2CCCCC2)O[C@H](COCc2ccccc2)CN1C1CC1 | 1.52% (inactive) |
| COC(=O)C1=C(C)N(Cc2ccccc2C(F)(F)F)C(=NCc2ccc(C(F)(F)F)cc2)NC1c1ccc(F)cc1 (stereo not given) | 7.76% (inactive) |
| CCOc1ccc(C(CC(=O)O)n2cnnn2)cc1OC (stereo not given) | 3.64% (inactive) |
| Cc1ccc(C)c(CN2CCC(CNC(=O)C3CCCN(c4ncnc5c4nc4n5CCCCC4)C3)CC2)c1 (stereo not given) | 3.47% (inactive) |
| C[C@H](CO)N1C[C@H](C)[C@@H](CN(C)C(=O)Nc2ccccc2F)OCc2cn(nn2)CCCC1=O | 0.72% (inactive) |
| O=C(CSc1ccc(-c2ccccn2)nn1)Nc1ccccc1 | 12.9% (active) |
| C=CCN=C1NC(c2cccc(C(F)(F)F)c2)C(C(=O)OC)=C(C)N1C (stereo not given) | 2.4% (inactive) |
| CCCCC(=O)NC(c1ccc(OC)c(OC)c1)c1ccc2cccnc2c1O (stereo not given) | 21.1% (active) |
| C#CCN([C@@H](C)C(=O)OCC)S(=O)(=O)c1ccc(Br)cc1F | 1.36% (inactive) |
| COC(=O)[C@]12C[C@H](CC(=O)NCc3ccc(OC)c(OC)c3)C(=O)N(Cc3ccccc3)C1=C[C@H](C(C)C)O[C@@H]2C1CC1 | 0.85% (inactive) |
| Cc1ccc2nc(-c3ccc(CN4CCC(n5cc(-c6ccccc6)[nH]c5=O)CC4)cc3)c(-c3ccccc3)nc2c1 | 2.06% (inactive) |
| COc1cccc(/C=N/Nc2ncc(C(F)(F)F)cc2Cl)c1O | 24.4% (active) |
| CCOC(=O)C1=C(C(=O)OCC)C2N(Cc3ccc(C#N)cc3)c3ccccc3[C@@]23C[C@@H](C(=O)OC)N(S(=O)(=O)c2ccc(F)cc2)C3=N1 (stereo not given in full) | 2.71% (inactive) |
| O=C(NCc1ccccc1)[C@H]1CCCN1C(=O)[C@H]1CCCN1C(=O)N1CCOCC1 | 1.72% (inactive) |
| CCCOc1ccc(Cl)cc1Nc1nc(NCCO)nc(N2CCCC2)n1 | 0.63% (inactive) |
| Cc1cccc(NC(=O)c2ccc([N+](=O)[O-])o2)c1 | 14.2% (active) |
| CN1CCCCC(NC(=O)C(C)(C)C)C1=O (stereo not given) | 2.65% (inactive) |
| C[C@H](O)[C@@H]1CN2CCc3ccc(-c4ccc5c(c4)OCO5)cc3[C@@H]2C[C@@H]1N(C)C(=O)C1CCCCC1 | 4.59% (inactive) |

| SMILES | inhibition |
| --- | --- |
| CC1CCN(C(=O)Cn2cc(C(=O)c3ccco3)c3ccccc32)CC1 | 2.64% (inactive) |
| Nc1c(C(=O)Nc2ccc3c(c2)OCCO3)nnn1Cc1ccccc1 | 5.25% (inactive) |
| Cc1[nH]nc2c1C(c1ccc(Br)cc1)NC2=O (stereo not given) | 2.87% (inactive) |
| COC(=O)[C@H](CC(C)C)NS(=O)(=O)c1c(F)cccc1F | 4.61% (inactive) |
| O=C(NCc1ccccc1)[C@H]1CCCN1C(=O)[C@H]1CCCN1C(=O)c1cc(F)cc(F)c1 | 2.09% (inactive) |
| Cc1ccc(/C=N/NC(=O)C(NC(=O)c2ccccc2)c2n[nH]c(=O)c3ccccc23)cc1 (stereo not given) | 1.99% (inactive) |
| Nc1ccn([C@@H]2O[C@H](C(=O)N[C@H]3CCCCNC3=O)[C@@H](O)[C@H]2O)c(=O)n1 | 1.72% (inactive) |
| COC(=O)C(C)N=Cc1ccccc1 (stereo not given) | 0.77% (inactive) |
| C=C1c2c(Cl)ccc(O)c2C(O)=C2C(=O)[C@]3(O)C(O)=C(C(N)=O)C(=O)[C@@H](N(C)C)[C@@H]3[C@@H](O)C12 (stereo not given in full) | 102% (active) |
| COc1cccc(C(O)c2ncc(-c3ccc4ccccc4c3)[nH]2)c1 (stereo not given) | 12.1% (active) |
| Cc1cn(C2C=CC(CO)O2)c(=O)[nH]c1=O (stereo not given) | 19.9% (active) |
| O=C(c1ccccn1)c1ncc(C(F)(F)F)cc1Cl | 2.12% (inactive) |
| O=C(COC(=O)COc1cc(Cl)c(Cl)cc1Cl)NC1CC1 | 3.17% (inactive) |
| CCOc1ccccc1C(=O)N1CCC[C@@H]1C(=O)N1CCC[C@H]1C(=O)NCc1ccccc1 | 2.4% (inactive) |
| C=CCN=C1NC(c2ccccc2)C(C(=O)OC)=C(C)N1Cc1ccc(C(F)(F)F)cc1 (stereo not given) | 3.49% (inactive) |
| Nc1[nH]c(C(=O)c2ccc(Br)cc2)c(-c2ccc3c(c2)OCO3)c1C(=O)NCCc1c[nH]c2ccccc12 | -1.27% (inactive) |
| CC(=O)N(O)CCCCCNC(=O)CCC(=O)N(O)CCCCCNC(=O)CCC(=O)N(O)CCCCCNC(=O)CCC(=O)O | 11.2% (active) |
| CC1(C(=O)NS(=O)(=O)c2ccccc2)CCN1C(=O)C/C=C/c1ccccc1 (stereo not given) | 13.4% (active) |
| CCN1CCN(C(=O)N[C@@H](C(=O)N[C@@H]2C(=O)N3C(C(=O)O)=C(CSc4nnnn4C)CS[C@H]23)c2ccc(O)cc2)C(=O)C1=O | 103% (active) |
| Cc1cn(C2OC[C@@H](O)[C@@H]2CO)c(=O)[nH]c1=O (stereo not given in full) | 0.95% (inactive) |
| CC1CCCN(c2cccc3c2S(=O)(=O)N(Cc2ccc(F)cc2)[C@@H](C)[C@H](c2ccccc2)O3)C1 (stereo not given in full) | 1.59% (inactive) |
| Nc1nonc1-n1nnc(C(=O)N/N=C/c2cc(Br)ccc2O)c1CSC1=NCCS1 | 11.6% (active) |
| Cc1cccc(-c2cnc(C(O)c3cc(C)cc(C)c3)[nH]2)c1 (stereo not given) | 9.2% (inactive) |
| Brc1ccc(COCCc2cn(Cc3ccccc3)c3ccccc23)cc1 | 2.34% (inactive) |
| Cc1cn([C@H]2C[C@H](O)[C@@H](/C=C/C(=O)NCCCc3ccccc3)O2)c(=O)[nH]c1=O | 3.27% (inactive) |
| CC(=O)NC(c1cccs1)c1cc(Br)c2cccnc2c1O (stereo not given) | 18.8% (active) |
| CN(C)Cc1c(C(=O)N/N=C/c2ccccc2OCc2ccc(F)cc2)nnn1-c1nonc1N | -5.79% (inactive) |

| SMILES | inhibition |
| --- | --- |
| C=CC1=CCN(S(=O)(=O)C(C)(C)C)[C@@H]1CCO | 1.03% (inactive) |
| COC(=O)Cc1nnn2c1[C@H](C)[C@H](c1ccccc1Br)OCC2 | -1.01% (inactive) |
| COc1ccccc1C(=O)N1O[C@]23C=C[C@]14C[C@@H](O)CC[C@]4(C)C2CC[C@]1(C)[C@@H]([C@H](C)/C=C/[C@H](C)C(C)C)CC[C@H]13 (stereo not given in full) | 3.99% (inactive) |
| O=C(NCc1ccccc1)[C@@H]1CCCN1C(=O)[C@H]1CCCN1C(=O)c1cccc(Cl)c1 | 1.16% (inactive) |
| Cc1sc2nc(CSCC(=O)Nc3c(Cl)cccc3Cl)[nH]c(=O)c2c1C | -1.33% (inactive) |
| Cc1ccc(/C=N/NC(=O)C2=NNC(c3ccccc3)(c3ccccc3)C2)c(O)c1 | 16.3% (active) |
| C=CC1=C(C(=O)O)N2C(=O)[C@@H](NC(=O)/C(=N/OCC(=O)O)c3csc(N)n3)[C@H]2SC1 | 102% (active) |
| C[C@@H](CN1C2=NC[C@@H](Cc3ccccc3)N2C[C@H]1Cc1ccc(O)cc1)NC(=O)CCC1CCCCC1 | 2.48% (inactive) |
| C=CCN1C(=O)N(Cc2ccccc2)c2ccccc2S1(=O)=O | 1.27% (inactive) |
| COc1cccc(-c2cnc(C(O)c3ccccc3OC)[nH]2)c1 (stereo not given) | -1.64% (inactive) |
| Nc1ncnc2c1ncn2[C@@H]1O[C@H](C(=O)N[C@@H](CCc2ccccc2)C(=O)NCC(=O)N2CCOCC2)[C@@H](O)[C@H]1O | 2.03% (inactive) |
| COC(=O)c1ccc(CN2C(=O)[C@]3(OCCC=C[C@H]3C)c3c(Br)cccc32)cc1 | 1.58% (inactive) |
| C[C@@H]1CN([C@H](C)CO)C(=O)CCCn2cc(nn2)CO[C@H]1CN(C)C(=O)Nc1ccc(N2CCCCC2)cc1 | 1.36% (inactive) |
| NC1=NC(=O)C(Cc2cccc(Cl)c2)S1 (stereo not given) | 2.84% (inactive) |
| COc1ccc2c(c1)c(=Cc1ccc(N(C)C)cc1)c1cc(-c3ccccc3)[n+](C)n12 | 23.7% (active) |
| O=C(Nc1ccc(Br)cn1)c1ccc([N+](=O)[O-])cc1Cl | 1.57% (inactive) |
| CN1C(=O)C(Br)(Br)CC1c1cccnc1 (stereo not given) | 2.07% (inactive) |
| COC(=O)C1=C(C)N(Cc2cccc(C(F)(F)F)c2)C(=NCc2cccc(C(F)(F)F)c2)NC1c1ccccc1C(F)(F)F (stereo not given) | 9.37% (inactive) |
| S=C(NCC1COc2ccccc2O1)Nc1ccc(Br)cc1 (stereo not given) | 11.1% (active) |
| C[C@H]1CN([C@@H](C)CO)C(=O)CCCn2nncc2CO[C@@H]1CN(C)C(=O)Nc1ccc(N2CCN(C)CC2)cc1 | 0.4% (inactive) |
| COc1ccccc1-c1ccc([C@@H]2C[C@H]3[C@H](CON3C)CN2S(=O)(=O)c2cc(Cl)cc(Cl)c2)cc1 | 3.4% (inactive) |
| CCc1c(-c2ccccc2OC)ncn1CCc1ccccc1OC | 0.54% (inactive) |
| COC(=O)[C@]1(Cc2ccccc2)NC=C(C(=O)c2ccccc2)[C@@H]1c1cccc(OC)c1 | 0.08% (inactive) |
| CC(C)[C@@H](C)/C=C/[C@@H](C)[C@H]1CC[C@@H]2[C@]1(C)CCC1[C@]23C=C[C@]2(C[C@@H](O)CC[C@]12C)N(c1ccc([N+](=O)[O-])cn1)O3 (stereo not given in full) | -0.39% (inactive) |
| Cc1ccc(NC(=O)N2c3ccccc3SC2c2ccco2)c(C)c1 (stereo not given) | 5.53% (inactive) |
| COc1ccc(S(=O)(=O)Nc2ccc3c(c2)C(=O)N([C@H](C)CO)C[C@H](C)[C@@H](CN(C)C)OCCCC[C@H](C)O3)cc1 | 2.32% (inactive) |
